# Measurements taken from the supplement of paper PMC8728848.
# This is one part of a sample in which the strongest signals are shown more often than they occur.
# Columns and labels:
# Assay in all cases: glycan array binding signal (z-score within array); higher = stronger binding
# Details in all cases: glycan notation: IUPAC condensed, linker removed
# Gal3S4S(b1-4)GlcNAc = target: Gal3S4S(b1-4)GlcNAc
# Method in brief: (§1)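 The binding signal is a Z-score computed within each array. Data were drawn from 3228 arrays in the Consortium for Functional Glycomics database, restricted to those with a known protein sequence. Scores were averaged over arrays of the same protein sequence at different concentrations or buffers, and over linkers, and negative values can be taken as non-binding.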
# GalNAc3S(b1-4)GlcNAc3S = target: GalNAc3S(b1-4)GlcNAc3S
# Method in brief: as §1
# [1] = target: GlcNAc(b1-2)[GlcNAc(b1-4)]Man(a1-3)[GlcNAc(b1-4)][GlcNAc(b1-2)[GlcNAc(b1-6)]Man(a1-6)]Man(b1-4)GlcNAc(b1-4)[Fuc(a1-6)]GlcNAc
# Method in brief: as §1
# GlcNAc(b1-3)Fuc = target: GlcNAc(b1-3)Fuc
# Method in brief: as §1
# [2] = target: GlcNAc(b1-3)Gal(b1-4)GlcNAc
# Method in brief: as §1
# GlcNAc(b1-4)GlcNAc = target: GlcNAc(b1-4)GlcNAc
# Method in brief: as §1
# [3] = target: Kdn(a2-3)Gal(b1-4)[Fuc(a1-3)]GlcNAc
# Method in brief: as §1
# [4] = target: Man(a1-2)Man(a1-2)Man(a1-6)[Man(a1-3)]Man
# Method in brief: as §1
# [5] = target: Man(a1-2)Man(a1-3)[Man(a1-2)Man(a1-6)]Man(a1-6)[Man(a1-2)Man(a1-2)Man(a1-3)]Man
# Method in brief: as §1
# MurNAc(b1-4)GlcNAc = target: MurNAc(b1-4)GlcNAc
# Method in brief: as §1
# [6] = target: Neu5Ac(a2-3)Gal(b1-3)GlcNAc(b1-2)Man(a1-3)[Neu5Ac(a2-3)Gal(b1-3)GlcNAc(b1-2)Man(a1-6)]Man(b1-4)GlcNAc(b1-4)GlcNAc
# Method in brief: as §1
# [7] = target: Neu5Ac(a2-3)Gal(b1-3)GlcNAc(b1-3)GalNAc
# Method in brief: as §1
# [8] = target: Neu5Ac(a2-3)Gal(b1-3)GlcNAc(b1-4)Gal(b1-4)Glc
# Method in brief: as §1
# [9] = target: Neu5Ac(a2-3)Gal(b1-3)[Fuc(a1-4)]GlcNAc(b1-3)Gal(b1-3)[Fuc(a1-4)]GlcNAc
# Method in brief: as §1
# [10] = target: Neu5Ac(a2-3)Gal(b1-4)GlcNAc(b1-3)Gal
# Method in brief: as §1
# [11] = target: Neu5Ac(a2-3)Gal(b1-4)GlcNAc(b1-6)[Gal(b1-3)]GalNAc
# Method in brief: as §1
# [12] = target: Neu5Ac(a2-3)Gal(b1-4)[Fuc(a1-3)]GlcNAc(b1-6)[Gal(b1-3)]GalNAc
# Method in brief: as §1
# [13] = target: Neu5Ac(a2-3)[GalNAc(b1-4)]Gal(b1-4)GlcNAc(b1-3)GalNAc
# Method in brief: as §1
# [14] = target: Neu5Ac(a2-6)Gal(b1-4)GlcNAc(b1-2)Man(a1-3)[Neu5Ac(a2-3)Gal(b1-4)GlcNAc(b1-2)Man(a1-6)]Man(b1-4)GlcNAc(b1-4)GlcNAc
# Method in brief: as §1
# [15] = target: Neu5Ac(a2-6)Gal(b1-4)GlcNAc(b1-2)[Neu5Ac(a2-6)Gal(b1-4)GlcNAc(b1-4)]Man(a1-3)[GlcNAc(b1-4)][Neu5Ac(a2-6)Gal(b1-4)GlcNAc(b1-4)Man(a1-6)]Man(b1-4)GlcNAc(b1-4)GlcNAc
# Method in brief: as §1
# [16] = target: Neu5Ac(a2-6)Gal(b1-4)GlcNAc(b1-2)[Neu5Ac(a2-6)Gal(b1-4)GlcNAc(b1-6)]Man(a1-6)[Neu5Ac(a2-6)Gal(b1-4)GlcNAc(b1-2)Man(a1-3)][GlcNAc(b1-4)]Man(b1-4)GlcNAc(b1-4)GlcNAc
# Method in brief: as §1
# [17] = target: Neu5Ac(a2-8)Neu5Ac(a2-3)Gal(b1-4)Glc
# Method in brief: as §1
# [18] = target: Neu5Ac(a2-8)Neu5Ac(a2-8)Neu5Ac(a2-8)Neu5Ac(a2-3)[GalNAc(b1-4)]Gal(b1-4)Glc
# Method in brief: as §1
# [19] = target: Neu5Ac9Ac(a2-3)Gal(b1-4)GlcNAc
# Method in brief: as §1
binder,measurement,setting,value
"DC-Sign (Homo sapiens), Q9NNX6 (protein) MSDSKEPRLQQLGLLEEEQLRGLGFRQTRGYKSLAGCLGHGPLVLQLLSFTLLAGLLVQVSKVPSSISQEQSRQDAIYQNLTQLKAAVGELSEKSKLQEIYQELTQLKAAVGELPEKSKLQEIYQELTRLKAAVGELPEKSKLQEIYQELTWLKAAVGELPEKSKMQEIYQELTRLKAAVGELPEKSKQQEIYQELTRLKAAVGELPEKSKQQEIYQELTRLKAAVGELPEKSKQQEIYQELTQLKAAVERLCHPCPWEWTFFQGNCYFMSNSQRNWHDSITACKEVGAQLVVIKSAEEQNFLQLQSSRSNRFTWMGLSDLNQEGTWQWVDGSPLLPSFKQYWNRGEPNNVGEEDCAEFSGNGWNDDKCNLAKFWICKKSAASCSRDEEQFLSPAPATPNPPPA",glycan array binding signal (z-score),Gal3S4S(b1-4)GlcNAc,-0.195
same,glycan array binding signal (z-score),GalNAc3S(b1-4)GlcNAc3S,-0.101
same,glycan array binding signal (z-score),[1],-0.179
same,glycan array binding signal (z-score),GlcNAc(b1-3)Fuc,-0.17
same,glycan array binding signal (z-score),[2],-0.089
same,glycan array binding signal (z-score),GlcNAc(b1-4)GlcNAc,-0.109
same,glycan array binding signal (z-score),[3],-0.1
same,glycan array binding signal (z-score),[4],4.51
same,glycan array binding signal (z-score),[5],8.32
same,glycan array binding signal (z-score),MurNAc(b1-4)GlcNAc,0.01
same,glycan array binding signal (z-score),[6],-0.202
same,glycan array binding signal (z-score),[7],-0.142
same,glycan array binding signal (z-score),[8],-0.183
same,glycan array binding signal (z-score),[9],1.83
same,glycan array binding signal (z-score),[10],-0.186
same,glycan array binding signal (z-score),[11],-0.171
same,glycan array binding signal (z-score),[12],-0.164
same,glycan array binding signal (z-score),[13],-0.171
same,glycan array binding signal (z-score),[14],-0.097
same,glycan array binding signal (z-score),[15],-0.183
same,glycan array binding signal (z-score),[16],-0.167
same,glycan array binding signal (z-score),[17],-0.177
same,glycan array binding signal (z-score),[18],-0.19
same,glycan array binding signal (z-score),[19],-0.175
